# Screening results (PubChem)
# Most compounds without a hit are left out; they make up all but 2.5% or so of the library.
# MEKK2 mut-MEK5: signal of MEK5 binding to mutant human MEKK2 PB1 domain; 290,000 tested, 0.35% active; percent response, % at 10 µM; AID 1530; bead flow cytometry, Alexa488-MEK5 binding to MEKK2 mutant; in the data active means percent response above about 24%, passing the limit was not always enough
# UBC13 polyUb: blocks human UBC13 polyubiquitin chain formation; P61088; TR-FRET; inhibition, % at 20 µM; 330,000 tested, 0.47% active; AID 485273; in the data active means inhibition above about 45%, passing the limit was not always enough
# MEKK3 PB1 HTS: MEKK3-MEK5 PB1 interaction, increase or decrease; binding response (% of control), % at 10 µM; bead-based flow cytometry, Alexa488-MEK5 binding to MEKK3; actives lie on both sides; 0 = blocked by unlabeled MEK5, 100 = vehicle; 290,000 tested, 1.4% active;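 active means binding response more than 3 SD above or below the average of its plate-row segment, actives on both sides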;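 further: Alexa488 bead fluorescence after subtracting the streptavidin-only scavenger bead signal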
# Target sequence (Q99759 whole entry, looked up): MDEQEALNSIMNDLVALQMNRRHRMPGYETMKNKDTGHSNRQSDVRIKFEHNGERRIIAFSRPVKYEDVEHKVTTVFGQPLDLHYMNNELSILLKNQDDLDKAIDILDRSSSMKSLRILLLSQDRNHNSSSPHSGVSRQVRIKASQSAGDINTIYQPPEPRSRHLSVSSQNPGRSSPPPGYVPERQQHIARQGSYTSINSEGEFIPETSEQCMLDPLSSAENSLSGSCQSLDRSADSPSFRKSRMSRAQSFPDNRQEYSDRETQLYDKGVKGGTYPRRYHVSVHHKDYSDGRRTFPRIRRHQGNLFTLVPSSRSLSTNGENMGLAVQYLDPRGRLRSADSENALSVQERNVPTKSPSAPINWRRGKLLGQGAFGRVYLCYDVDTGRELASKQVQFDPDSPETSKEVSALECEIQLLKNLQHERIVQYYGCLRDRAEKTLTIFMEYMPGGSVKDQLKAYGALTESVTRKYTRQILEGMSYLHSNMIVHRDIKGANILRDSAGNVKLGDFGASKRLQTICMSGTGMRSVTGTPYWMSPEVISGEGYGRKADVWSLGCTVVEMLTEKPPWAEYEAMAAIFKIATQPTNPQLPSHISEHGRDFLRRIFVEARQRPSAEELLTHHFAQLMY
# MEKK2wt PB1 HTS: raises or lowers MEK5 binding to wildtype human MEKK2 PB1 domain; AID 1531; 290,000 tested, 1.1% active; Q9Y2U5; bead flow cytometry, Alexa488-MEK5 binding to MEKK2 WT; actives lie on both sides; binding response (% of control), % at 10 µM; in the data active means binding response below about 67% or above about 130%
# Rce1 inhib: inhibitors of yeast Ras-converting enzyme; calls only; 290,000 tested, 0.27% active; yeast membranes, quenched prenylated peptide cleavage fluorescence; Q03530;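 active means fall in fluorescence gain of 50% or more versus controls, with final raw signal at or below 3038400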
# A number is an active result; - = inactive; . = no result given; + = active, no number; [ ] = remark or other dose.
SMILES,MEKK2 mut-MEK5,UBC13 polyUb,MEKK3 PB1 HTS,MEKK2wt PB1 HTS,Rce1 inhib
CCN(CC)CCN(C(=O)/C=C/c1cccs1)c1nc2ccc(C)cc2s1,-,-,-,160,-
Cc1cccc(-c2oc3ccccc3c2-c2ccc3c(c2)OCO3)c1,-,.,-,-,+
CCn1cc(/C=C(\NC(=O)c2ccc(OC)cc2)C(=O)N2CCN(C)CC2)c2ccccc21,-,-,-,-,-
CC(C)[C@H](NC(=O)OCc1ccccc1)C(=O)OCC(=O)Nc1c(F)cccc1F,-,-,-,-,+
Cc1cccc(N2CC(C(=O)Nc3nnc(SCC(=O)N4CCOCC4)s3)CC2=O)c1 (configuration not stated),-,-,-,-,-
C/C=C\C=C/C(=O)Nc1cccc(C2=NOC3(C2)C[C@@H](C(N)=O)N(C(=O)COc2ccc(Cl)cc2)C3)c1 (some centres not stated),-,-,-,-,-
Cc1cc(-c2ccccc2)nc(SC(C(=O)O)c2ccccc2)n1 (configuration not stated),-,-,-,-1.0,-
C#CCOCCOCCOCCNc1nc(N2CCOCC2)nc(N2CCN(C(=O)[C@H](Cc3ccc(O)cc3)n3cc([C@@H](N)C(C)CC)nn3)CC2)n1 (some centres not stated),-,-,-,-,-
Cc1cccc2[nH]c(CN(C)Cc3nc(CC4CC4)no3)nc12,-,-,-,-,-
COc1cc2ncnc(NCc3ccccc3)c2cc1OC,-,-,-,-,-
CN(C(=O)COC(=O)c1cc([N+](=O)[O-])ccc1Sc1ccccc1)C1CCS(=O)(=O)C1 (configuration not stated),-,-,-,-,+
COc1ccc(C)cc1NC(=O)NNS(=O)(=O)c1ccc(NC(C)=O)cc1,-,-,39[inhibitor],47[inhibitor],-
COc1ccc(S(=O)(=O)Nc2cc3c4c(c2)CCN4C(=O)CC3)cc1C,.,-,.,.,-
COc1ccc(N2CC(C(=O)N3CCc4ccccc43)CC2=O)cc1 (configuration not stated),-,-,-,-,-
Cc1ccccc1N1CCN(C2CCCN(C(=O)c3cnsn3)C2)CC1 (configuration not stated),-,-,77[inhibitor],65[inhibitor],-
Cn1c(C(=O)NCCCN2CCCCCC2)cc2c(=O)n(C)c3ccccc3c21,-,-,-,-,.
Cc1[nH]nc2c1C(c1ccc(F)cc1)C1=C(CC(C)(C)CC1=O)N2 (configuration not stated),-,-,-,-,+
COc1ccc(N(CC(=O)Nc2ccc(C(N)=O)cc2)S(=O)(=O)c2ccc(C)c([N+](=O)[O-])c2)cc1,-,-,-,-7.0,-
Nc1cc(Cl)ccc1Nc1ccncc1,-,.,-,-,-
CCOc1ccccc1Oc1c(C)oc2c(CN3CCN(CCO)CC3)c(O)ccc2c1=O,-,-,-,-,-
CCC(C)NC(=O)CSC1=Nc2ccccc2C2=NC(CC(=O)NCc3ccc(F)cc3)C(=O)N12 (configuration not stated),-,-,-,-,+
COCc1cc(C)nc(SCC(=O)Nc2ccc(N3CCOCC3)cc2)c1C#N,-,-,-,-,-
Cc1ccc(Cc2c(C)nc3nc(SCC(=O)NCCCN4CCCC4)nn3c2C)cc1,-,-,-,147.0,-
O=C(NCc1ccccn1)c1ccc(CNS(=O)(=O)c2cccc(Cl)c2)cc1,-,-,-,-,-
COc1ccc(C(C)=O)cc1CC(=O)Nc1ccccc1-c1ccccc1,-,-,-,-,-
SMILES,MEKK2 mut-MEK5,UBC13 polyUb,MEKK3 PB1 HTS,MEKK2wt PB1 HTS,Rce1 inhib
CCOC(=O)CN1C(=O)CCSc2ccc(Cl)cc21,-,-,-,-,-
Cc1cc(C)cc(C(=O)NCC(=O)OCC(=O)c2cc(C)n(CC(F)(F)F)c2C)c1,-,-,-,-,.
CC1(NC(=O)Cc2csc(-c3cccc(Cl)c3)n2)CCS(=O)(=O)C1 (configuration not stated),.,-,.,.,.
CCCCNC(=S)N=Nc1c(O)n(Cc2ccccc2)c2ccccc12,-,-,-,-,+
Cc1cc(C)c2c(=O)[nH]c(SCC(=O)c3ccc(C)c(C)c3)nc2n1,-,-,-,-,-
COc1cccc(NC(=O)CSc2nc3c(sc4ccccc43)c(=O)n2CCCN2CCCC2)c1,-,-,-,179.0,-
O=C(c1ccc(F)cc1)N(Cc1cccs1)C1CCS(=O)(=O)C1 (configuration not stated),-,-,2.0[inhibitor],0.0[inhibitor],-
Cc1onc(-c2c(F)cccc2Cl)c1C(=O)OCC(=O)NC(N)=O,-,-,-,-,-
O=C(CCSCc1cccc(Cl)c1)NCCc1ccc(Cl)cc1,-,-,-,-,-
O=C(CCc1ccccc1)Nc1ccnn1C1CCN(C/C=C/c2ccccc2)CC1,27,-,-,-,-
COc1ccc(C2=NN(C(=O)CCC(=O)O)C(c3cccs3)C2)cc1 (configuration not stated),-,-,-,-,+
CCn1c(COc2cccc(C)c2)nnc1SCC(=O)NC1CCCC1,-,-,-,-,+
CCN(CC)CCNC(=O)C(=O)NCC1OCCN1S(=O)(=O)c1ccc(Cl)cc1 (configuration not stated),-,-,-,142.0,-
CC1(c2nnc(-c3cccc(Cl)c3)o2)CC(c2cccc(F)c2)=NO1 (configuration not stated),-,-,-,-,+
Cc1ccc2c(c1)sc[n+]2Cc1ccccc1,-,-,-,-,+
C#CCOCCOCCOCCNc1nc(N2CCN(C(=O)CCCCCCCCCCNC(=O)[C@H]([C@@H](C)CC)n3cc(CCCCN=C(N)N)nn3)CC2)nc(N2CCN(C(=O)CCCCCCCCCCNC(=O)[C@H](CCCN=C(N)N)n3cc(C[C@@H](C)CC)nn3)CC2)n1,.,129,.,.,.
Cc1ccccc1-c1nc(CN2CCC(C(=O)NCCCN3CCCC3)CC2)c(C)o1,51,-,-,198,-
COc1ccccc1N1CCN(C(=O)C(=O)c2c[nH]c3ccccc23)CC1,-,-,-,-,-
